# Measurements taken from paper PMC7862700, “An all-to-all approach to the identification of sequence-specific readers for epigenetic DNA modifications on cytosine”.
# Key:
# Assay in all cases: DAPPL (digital affinity profiling via proximity ligation, sequencing); 10 mM Tris-HCl pH 7.5, 50 mM NaCl, 1 mM DTT, 4% glycerol, room temperature, 30 min; GST-TFs on glutathione beads, 16-mer random dsDNA library, 0.1% formaldehyde crosslink after washing; high values mean tight binding
# Conditions in all cases: protein: recombinant; tags: N-terminal GST; dsDNA, one strand shown
# [1] = biological target: T1, ELK1 (Homo sapiens, UniProt P19419 1-428)
# T1 sequence: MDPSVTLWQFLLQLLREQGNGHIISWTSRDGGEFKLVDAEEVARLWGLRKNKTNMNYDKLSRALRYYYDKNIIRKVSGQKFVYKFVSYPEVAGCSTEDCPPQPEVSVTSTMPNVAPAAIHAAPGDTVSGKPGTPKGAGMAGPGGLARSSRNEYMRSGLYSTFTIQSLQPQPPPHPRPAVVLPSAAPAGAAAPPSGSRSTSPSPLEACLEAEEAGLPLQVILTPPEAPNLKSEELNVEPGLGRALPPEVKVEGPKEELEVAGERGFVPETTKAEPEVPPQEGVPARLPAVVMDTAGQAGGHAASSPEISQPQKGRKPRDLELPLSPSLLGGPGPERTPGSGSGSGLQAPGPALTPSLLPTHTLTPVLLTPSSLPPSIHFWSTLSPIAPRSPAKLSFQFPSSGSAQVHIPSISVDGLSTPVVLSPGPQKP
# Method in brief: (§1)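 Sequencing on an Illumina NextSeq500 followed washing, crosslinking with 0.1% formaldehyde, proximity ligation (BsaI/T4 ligase, 1 h, 37 °C) and PCR amplification of pools that had been incubated for 30 min at room temperature with 200 nmole of a random double-stranded 16-mer DNA library in Tris/NaCl/DTT/glycerol buffer. Each pool held DNA-barcoded human transcription factors, expressed in yeast as GST fusions and captured on glutathione beads, plus a tag-only sample. Binding signal is a hexamer's read frequency for a factor divided by its frequency in the tag-only sample.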
# [2] = biological target: T2, GABPA (Homo sapiens, UniProt Q06546 1-454)
# T2 sequence: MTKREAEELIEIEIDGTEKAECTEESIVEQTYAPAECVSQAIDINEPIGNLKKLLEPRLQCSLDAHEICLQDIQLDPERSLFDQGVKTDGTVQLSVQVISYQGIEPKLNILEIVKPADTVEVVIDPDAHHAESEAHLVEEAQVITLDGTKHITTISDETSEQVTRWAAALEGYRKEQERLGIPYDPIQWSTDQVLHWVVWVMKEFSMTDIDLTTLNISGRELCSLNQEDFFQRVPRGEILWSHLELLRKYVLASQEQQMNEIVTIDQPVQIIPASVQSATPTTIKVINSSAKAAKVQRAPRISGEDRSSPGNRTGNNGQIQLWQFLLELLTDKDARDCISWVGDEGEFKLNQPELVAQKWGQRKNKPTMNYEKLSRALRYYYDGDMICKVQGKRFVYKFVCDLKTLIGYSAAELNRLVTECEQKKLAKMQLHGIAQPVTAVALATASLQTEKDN
# Method in brief: as §1
# [3] = biological target: ELF1 (Homo sapiens, UniProt P32519 1-619)
# Method in brief: as §1
# [4] = biological target: T3, EHF (Homo sapiens, UniProt Q9NZC4 1-300)
# T3 sequence: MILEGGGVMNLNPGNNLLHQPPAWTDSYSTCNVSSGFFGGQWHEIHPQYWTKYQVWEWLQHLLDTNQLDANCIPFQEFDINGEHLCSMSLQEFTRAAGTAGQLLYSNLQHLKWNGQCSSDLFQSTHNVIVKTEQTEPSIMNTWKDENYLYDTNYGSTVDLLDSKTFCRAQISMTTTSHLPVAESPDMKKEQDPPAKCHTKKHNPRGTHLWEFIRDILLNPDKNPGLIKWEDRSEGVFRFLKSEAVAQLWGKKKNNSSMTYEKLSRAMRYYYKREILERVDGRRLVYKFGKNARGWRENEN
# Method in brief: as §1
# [5] = biological target: SPIB (Homo sapiens, UniProt Q01892 1-262)
# Method in brief: as §1
# [6] = biological target: T4, FEV (Homo sapiens, UniProt Q99581 1-238)
# T4 sequence: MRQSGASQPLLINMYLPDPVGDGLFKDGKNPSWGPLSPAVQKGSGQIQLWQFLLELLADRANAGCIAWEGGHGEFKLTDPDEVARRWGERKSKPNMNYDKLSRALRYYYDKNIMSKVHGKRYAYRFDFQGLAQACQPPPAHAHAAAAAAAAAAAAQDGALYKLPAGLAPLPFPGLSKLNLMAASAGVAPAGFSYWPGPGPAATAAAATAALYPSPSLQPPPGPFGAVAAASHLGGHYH
# Method in brief: as §1
# [7] = biological target: ETV5 (Homo sapiens, UniProt P41161 1-510)
# Method in brief: as §1
# [8] = biological target: ELF4 (Homo sapiens, UniProt Q99607 1-663)
# Method in brief: as §1
# [9] = biological target: T5, ELK4 (Homo sapiens, UniProt P28324-2 1-405)
# T5 sequence: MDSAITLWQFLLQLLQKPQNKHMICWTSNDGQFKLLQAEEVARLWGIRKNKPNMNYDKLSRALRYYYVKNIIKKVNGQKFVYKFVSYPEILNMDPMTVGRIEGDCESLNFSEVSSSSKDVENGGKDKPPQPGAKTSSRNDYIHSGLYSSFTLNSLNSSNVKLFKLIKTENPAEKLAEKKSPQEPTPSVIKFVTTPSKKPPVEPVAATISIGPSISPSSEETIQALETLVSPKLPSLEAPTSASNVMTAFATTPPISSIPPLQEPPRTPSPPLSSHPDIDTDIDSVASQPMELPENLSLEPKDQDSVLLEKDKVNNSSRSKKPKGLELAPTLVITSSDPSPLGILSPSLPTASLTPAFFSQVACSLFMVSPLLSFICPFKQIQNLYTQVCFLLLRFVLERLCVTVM
# Method in brief: as §1
# [10] = biological target: T6, ETV2 (Homo sapiens, UniProt O00321 1-342)
# T6 sequence: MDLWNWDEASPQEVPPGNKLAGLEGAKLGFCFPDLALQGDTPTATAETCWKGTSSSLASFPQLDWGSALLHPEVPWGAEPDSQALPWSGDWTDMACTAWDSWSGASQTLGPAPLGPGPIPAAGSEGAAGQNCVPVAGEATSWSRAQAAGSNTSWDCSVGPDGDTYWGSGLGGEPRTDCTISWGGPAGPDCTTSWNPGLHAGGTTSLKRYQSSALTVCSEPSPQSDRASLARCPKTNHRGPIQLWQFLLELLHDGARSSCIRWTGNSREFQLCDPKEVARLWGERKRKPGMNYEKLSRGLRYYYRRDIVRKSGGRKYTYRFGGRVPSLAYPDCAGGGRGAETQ
# Method in brief: as §1
# [11] = biological target: T7, ELF3 (Homo sapiens, UniProt P78545 1-371)
# T7 sequence: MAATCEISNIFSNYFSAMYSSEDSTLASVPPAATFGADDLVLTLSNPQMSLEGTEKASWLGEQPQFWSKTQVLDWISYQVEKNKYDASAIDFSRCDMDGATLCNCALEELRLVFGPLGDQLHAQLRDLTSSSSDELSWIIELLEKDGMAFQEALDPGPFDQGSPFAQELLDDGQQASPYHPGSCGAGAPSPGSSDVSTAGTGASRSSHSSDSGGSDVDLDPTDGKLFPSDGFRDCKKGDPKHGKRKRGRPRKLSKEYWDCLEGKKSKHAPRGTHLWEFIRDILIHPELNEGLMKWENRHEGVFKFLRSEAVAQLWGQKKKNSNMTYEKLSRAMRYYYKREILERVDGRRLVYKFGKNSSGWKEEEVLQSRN
# Method in brief: as §1
# [12] = biological target: ETV1 (Homo sapiens, UniProt P50549 1-477)
# Method in brief: as §1
# [13] = biological target: T8, ETS2 (Homo sapiens, UniProt P15036 1-469)
# T8 sequence: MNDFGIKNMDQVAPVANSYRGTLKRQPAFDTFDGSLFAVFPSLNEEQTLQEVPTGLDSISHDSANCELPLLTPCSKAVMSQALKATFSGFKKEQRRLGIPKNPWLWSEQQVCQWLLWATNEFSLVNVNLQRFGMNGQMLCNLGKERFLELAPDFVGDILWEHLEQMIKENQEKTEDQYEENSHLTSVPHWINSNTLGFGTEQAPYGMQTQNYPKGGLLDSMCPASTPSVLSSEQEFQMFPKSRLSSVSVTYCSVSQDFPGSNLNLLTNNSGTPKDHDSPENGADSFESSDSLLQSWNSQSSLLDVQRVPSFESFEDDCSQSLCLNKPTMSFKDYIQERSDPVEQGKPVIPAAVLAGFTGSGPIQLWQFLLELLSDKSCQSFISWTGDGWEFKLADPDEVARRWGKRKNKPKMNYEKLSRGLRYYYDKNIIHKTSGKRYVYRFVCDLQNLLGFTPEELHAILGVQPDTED
# Method in brief: as §1
# [14] = biological target: T9, ETV3 (Homo sapiens, UniProt P41162-2 1-143)
# T9 sequence: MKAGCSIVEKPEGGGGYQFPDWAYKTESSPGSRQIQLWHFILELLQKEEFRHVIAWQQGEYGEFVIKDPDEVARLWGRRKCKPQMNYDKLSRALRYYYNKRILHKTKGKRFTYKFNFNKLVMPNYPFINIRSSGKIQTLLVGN
# Method in brief: as §1
# Chain of ETV5 (P41161 whole entry): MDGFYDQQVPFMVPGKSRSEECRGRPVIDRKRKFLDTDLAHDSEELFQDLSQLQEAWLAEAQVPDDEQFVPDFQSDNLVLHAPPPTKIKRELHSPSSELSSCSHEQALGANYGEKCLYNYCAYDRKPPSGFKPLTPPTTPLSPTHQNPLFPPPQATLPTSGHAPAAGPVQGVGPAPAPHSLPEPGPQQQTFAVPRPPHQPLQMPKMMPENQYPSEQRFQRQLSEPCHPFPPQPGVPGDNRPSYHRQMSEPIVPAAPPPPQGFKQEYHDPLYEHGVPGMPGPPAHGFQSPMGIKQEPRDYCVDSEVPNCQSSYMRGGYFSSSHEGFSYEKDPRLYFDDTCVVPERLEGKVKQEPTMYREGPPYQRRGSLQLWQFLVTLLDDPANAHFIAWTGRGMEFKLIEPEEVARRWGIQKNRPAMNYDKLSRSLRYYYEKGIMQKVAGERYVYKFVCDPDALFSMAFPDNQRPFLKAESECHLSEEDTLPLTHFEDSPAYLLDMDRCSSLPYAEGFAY
# Chain of ELF4 (Q99607 whole entry): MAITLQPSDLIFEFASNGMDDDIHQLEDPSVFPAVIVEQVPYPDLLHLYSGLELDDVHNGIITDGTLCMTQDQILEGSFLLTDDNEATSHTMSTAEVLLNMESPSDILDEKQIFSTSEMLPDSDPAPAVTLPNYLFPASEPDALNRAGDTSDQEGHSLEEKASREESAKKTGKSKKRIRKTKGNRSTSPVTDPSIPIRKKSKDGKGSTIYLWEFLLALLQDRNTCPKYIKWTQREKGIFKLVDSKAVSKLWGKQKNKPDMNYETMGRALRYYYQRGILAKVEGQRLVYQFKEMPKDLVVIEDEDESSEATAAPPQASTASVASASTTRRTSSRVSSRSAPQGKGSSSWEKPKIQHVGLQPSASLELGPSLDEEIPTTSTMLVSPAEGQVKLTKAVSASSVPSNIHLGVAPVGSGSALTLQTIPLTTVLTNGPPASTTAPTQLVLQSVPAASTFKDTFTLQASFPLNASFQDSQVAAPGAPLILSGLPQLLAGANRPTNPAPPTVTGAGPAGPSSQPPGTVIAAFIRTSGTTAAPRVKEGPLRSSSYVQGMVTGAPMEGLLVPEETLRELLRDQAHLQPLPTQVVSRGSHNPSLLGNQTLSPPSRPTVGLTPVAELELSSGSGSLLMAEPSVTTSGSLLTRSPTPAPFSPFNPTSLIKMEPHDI
# Chain of SPIB (Q01892 whole entry): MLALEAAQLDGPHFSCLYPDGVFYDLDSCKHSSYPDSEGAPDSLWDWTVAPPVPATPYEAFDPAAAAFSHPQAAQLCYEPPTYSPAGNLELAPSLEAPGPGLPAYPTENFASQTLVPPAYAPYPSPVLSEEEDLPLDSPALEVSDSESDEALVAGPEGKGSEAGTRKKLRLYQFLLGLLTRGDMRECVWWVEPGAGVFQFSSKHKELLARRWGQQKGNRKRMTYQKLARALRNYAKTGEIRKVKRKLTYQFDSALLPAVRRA
# Chain of ELF1 (P32519 whole entry): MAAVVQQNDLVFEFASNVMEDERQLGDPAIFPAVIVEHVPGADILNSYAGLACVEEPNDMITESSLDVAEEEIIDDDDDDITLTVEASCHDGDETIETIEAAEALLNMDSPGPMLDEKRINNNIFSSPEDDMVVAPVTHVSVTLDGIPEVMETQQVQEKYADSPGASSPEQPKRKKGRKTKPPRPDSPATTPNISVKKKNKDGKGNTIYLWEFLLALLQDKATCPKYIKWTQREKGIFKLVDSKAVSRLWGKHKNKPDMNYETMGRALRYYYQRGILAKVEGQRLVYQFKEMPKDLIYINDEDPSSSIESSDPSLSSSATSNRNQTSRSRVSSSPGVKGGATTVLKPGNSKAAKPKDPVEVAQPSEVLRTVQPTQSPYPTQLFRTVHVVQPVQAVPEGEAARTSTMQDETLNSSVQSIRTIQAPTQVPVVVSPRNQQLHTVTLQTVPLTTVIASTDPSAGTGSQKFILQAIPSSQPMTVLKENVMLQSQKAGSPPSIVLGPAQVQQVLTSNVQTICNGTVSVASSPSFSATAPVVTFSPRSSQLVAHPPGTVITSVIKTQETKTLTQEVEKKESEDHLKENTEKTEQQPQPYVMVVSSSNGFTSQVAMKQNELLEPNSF
# Chain of ETV1 (P50549 whole entry): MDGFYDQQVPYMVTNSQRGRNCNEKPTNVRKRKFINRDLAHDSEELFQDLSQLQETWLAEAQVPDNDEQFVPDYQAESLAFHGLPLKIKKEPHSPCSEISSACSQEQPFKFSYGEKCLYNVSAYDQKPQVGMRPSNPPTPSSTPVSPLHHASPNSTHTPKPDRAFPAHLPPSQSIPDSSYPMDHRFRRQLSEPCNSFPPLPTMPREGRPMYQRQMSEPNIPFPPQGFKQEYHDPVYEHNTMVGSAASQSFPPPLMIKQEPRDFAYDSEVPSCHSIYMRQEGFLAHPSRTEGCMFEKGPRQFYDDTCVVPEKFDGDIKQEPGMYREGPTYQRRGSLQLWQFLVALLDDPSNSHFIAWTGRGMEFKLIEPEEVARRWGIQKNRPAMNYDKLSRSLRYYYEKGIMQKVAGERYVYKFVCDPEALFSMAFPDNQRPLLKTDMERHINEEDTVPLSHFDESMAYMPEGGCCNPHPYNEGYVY
sequence,measurement,setting,value
CACGCA,binding signal,[1],"1.01 fold enrichment (6-mer frequency, TF over GST control)"
same,binding signal,[2],"1.02 fold enrichment (6-mer frequency, TF over GST control)"
same,binding signal,[3],"1.05 fold enrichment (6-mer frequency, TF over GST control)"
same,binding signal,[4],"1.01 fold enrichment (6-mer frequency, TF over GST control)"
same,binding signal,[5],"1.01 fold enrichment (6-mer frequency, TF over GST control)"
same,binding signal,[6],"1.02 fold enrichment (6-mer frequency, TF over GST control)"
same,binding signal,[7],"1.05 fold enrichment (6-mer frequency, TF over GST control)"
same,binding signal,[8],"1.03 fold enrichment (6-mer frequency, TF over GST control)"
same,binding signal,[9],"1.11 fold enrichment (6-mer frequency, TF over GST control)"
same,binding signal,[10],"1.18 fold enrichment (6-mer frequency, TF over GST control)"
same,binding signal,[11],"1.04 fold enrichment (6-mer frequency, TF over GST control)"
same,binding signal,[12],"1.09 fold enrichment (6-mer frequency, TF over GST control)"
same,binding signal,[13],"1.03 fold enrichment (6-mer frequency, TF over GST control)"
same,binding signal,[14],"1.07 fold enrichment (6-mer frequency, TF over GST control)"
